Reference: the OligoGym collection

molecular target: CCL13; experiment: pooled miR-30 sensor sort-seq; sequence = guide strand; details: shRNA

Row | Sequence | sensor-assay potency score (higher = more potent)
1 | ATTCTGGACCCACTTCTCCTTT | -1.22
2 | ATCTTCTTACTGCTAAATGTGA | -1.06
3 | TTTCATATAATTCTGGACCCAC | 0.0997

molecular target: CCL23; experiment: as above; details: shRNA

Row | Sequence | sensor-assay potency score (higher = more potent)
4 | TCTCACGCAAACCTGAACTTGC | -0.191
5 | TGAACTTGCTTATCACTGGGGT | 0.574
6 | TCCAAGGGCAGTAACAAGCATG | -1.61
7 | TTGGAGCACTCGCTGTTCGTTT | -0.72
8 | TAGTAGCATGGAATCTGTCCAG | -0.782
9 | TCATGAACTCTGTCTCTGCATC | -0.664
10 | TTTGACATCATGAACTCTGTCT | 0.483
11 | AGTAGCATGGAATCTGTCCAGA | -1.79
12 | TCTGTCTCTGCATCTTTTGTGA | -0.455
13 | TCTGCATCTTTTGTGACCCGGG | -0.271
14 | TGAACTCTGTCTCTGCATCTTT | -0.137
15 | TTCAAAGTAACTCTCCAGGAGT | -0.524

molecular target: CCL26; experiment: as above; details: shRNA

Row | Sequence | sensor-assay potency score (higher = more potent)
16 | TTGGTAGTGAATATCACAGCCC | -0.403
17 | TGGATGGGTACAGACTTTCTTG | -1.49
18 | TTCTTGCCTCTTTTGGTAGTGA | -0.89
19 | TCTTTTGGTAGTGAATATCACA | -1.4
20 | TAGCTTCGCACCCAGGTCCAGG | -1.45
21 | TTGTGGCTGTATTGGAAGCAGC | -1.27
22 | TATTGGAAGCAGCAGGTCTTGG | -1.48
23 | TTGGATATGTCACTCCCACGTG | -0.51
24 | TAGTGAATATCACAGCCCGCTG | -1.27
25 | TTTTGGTAGTGAATATCACAGC | -0.793

molecular target: CCL28; experiment: as above; details: shRNA

Row | Sequence | sensor-assay potency score (higher = more potent)
26 | TTCTTCTGCGCTTGACATGAAG | -1.32
27 | ATATGATGTGAAACCTCCGTGC | -0.448
28 | TTAACAGTATGGTTGTGCGGGC | -0.737
29 | TTTCTTGGCAGCTTGCACTTTC | 0.0736
30 | TTGCACTTTCATCCACTGCTTA | -0.197
31 | TTTTCTTGGCAGCTTGCACTTT | -0.496
32 | TTGCCATGGTGTTTCTTCCTGT | -0.322
33 | TGCACTTTCATCCACTGCTTAA | -1.51
34 | AATATGATGTGAAACCTCCGTG | 0.282
35 | TGATGTGAAACCTCCGTGCAAC | -1.14
36 | ACACATATTCACTCTTTCCAGG | -1.19
37 | TCCTGTGGCAAACATTTCCTTT | -1.54

molecular target: CCNA1; experiment: as above; details: shRNA

Row | Sequence | sensor-assay potency score (higher = more potent)
38 | TTTCACTTAATGAATACCCTGT | 1.11
39 | TGATATAGACAAACTCGTCTAC | 0.267
40 | TAACAGTTGTCGTTTTGTGTAT | -0.217
